Bioassay records (PubChem BioAssay)
KCNQ2 block: blocks the rat KCNQ2 potassium channel; O88943; CHO-K1 KCNQ2, FluxOR thallium flux, 20 min; active compounds read low; B-score at 10 µM; actives 1.1% (n = 310,000);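 active = fluorescence ratio B-score at most minus 3 library SDs, with starting brightness B-score within 2 library SDs, cut at about -5.5 in these data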
KCNQ2 enhance: potentiators of rat KCNQ2 potassium channel; actives 0.54% (n = 310,000); AID 2239; B-score at 10 µM; O88943; CHO-K1 KCNQ2, FluxOR thallium flux fluorescence; active compounds read high;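 active = fluorescence ratio B-score at least 3 SD of library B-scores, with initial fluorescence B-score within 3 of them, cut at about 5.3 in these data; same plate scores as AID 2156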;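 also: B-score of peak minus minimum over baseline fluorescence ratio after K+ and Tl+ stimulus; positive B-score means potentiation of KCNQ2 with more thallium influx and brighter signal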
Large screens that a line does not name were inactive. Hits are enriched below; roughly 1.6% of the tested compounds scored in any of these assays.

CCCOc1ccc(-c2nc(N3CCN(C)CC3)c3ccccc3n2)cc1	KCNQ2 block -6.7
CCc1ccc(O)c(N=Cc2ccccc2O)c1	none (no result: KCNQ2 enhance)
CC1CCC2(CC1)NC(=S)N(c1ccccc1)N2 (configuration not stated)	none
CCN(CC)c1ccc(NC(=O)C(C)C)cc1	none
Cc1cc(C)nc(/N=C(/NC(=O)Nc2cccc(Cl)c2)Nc2ccccc2)n1	KCNQ2 block -5.8
O=C(CSc1ncn[nH]1)N1N=C2/C(=C/c3ccccc3)CCCC2C1c1ccccc1 (configuration not stated)	KCNQ2 block -5.7
COc1cccc(NC(=O)C2CCCCC2)c1	none
CC(C)OC(=O)CSc1nc2c(c(C3CC=CCC3)c1C#N)CCC2 (configuration not stated)	KCNQ2 block -6
O=C(C1=C[C@@H](C2CCCCC2)C[C@@H](OCCCCO)O1)N1CCN(Cc2ccccc2)CC1	KCNQ2 block -5.7
Cc1ccc(SCc2nc(N)nc(Nc3ccccc3C)n2)c(C)c1	none
N/C(=N\OC(=O)N1c2ccccc2Sc2ccccc21)c1ccccc1	KCNQ2 block -6.49
N/C(=N\OC(=O)CC1CCCCC1)c1ccc([N+](=O)[O-])cc1	none (no result: KCNQ2 enhance)
COc1ccc(C2/C=C\CN(C(=O)Nc3ccccc3)CC(=O)N2Cc2ccc(F)cc2)cc1 (configuration not stated)	none (no result: KCNQ2 enhance)
O=C(c1ccc(COc2ccc(F)cc2)o1)n1cccn1	none (no result: KCNQ2 enhance)
N#Cc1ccc(-c2nc3cc(Cl)ccc3c(=O)n2O)cc1	none
O=C(Nn1cc(C(=O)Nc2ccccc2F)c2ccccc2c1=O)c1cnccn1	none (no result: KCNQ2 enhance)
COc1ccc(-c2ccccc2)cc1NCc1ccccc1C	none (no result: KCNQ2 enhance)
COc1ccccc1N1CCN(C(=O)c2ccc3[nH]c4c(c3c2)CCCC4)CC1	none (no result: KCNQ2 enhance)
Cc1nc2c(c(C)nn2-c2ccccc2)c(C)c1CCC(=O)Nc1ccc(CN2CCCC2)cc1	KCNQ2 block -6.12
Cc1onc(-c2c(F)cccc2Cl)c1C(=O)OCC(=O)NC(N)=O	none
O=C(C1=C[C@@H](C2CC2)C[C@@H](OCCCCO)O1)N1CCN(Cc2ccccc2)CC1	none (no result: KCNQ2 enhance)
Fc1ccc2nc(Nc3nc4c(F)cccc4s3)sc2c1	KCNQ2 enhance 14
Cc1onc(-c2ccccc2)c1C(=O)Nc1ccc(Br)cc1Cl	none (no result: KCNQ2 enhance)
Cc1cc(C)c2sc(N(CCCN(C)C)C(=O)c3ccc(Br)s3)nc2c1	none (no result: KCNQ2 enhance)
Cc1c(NC(=O)COC(=O)COc2ccc(Nc3ccccc3)cc2)c(=O)n(-c2ccccc2)n1C	none (no result: KCNQ2 enhance)
O=C(Nc1ccccc1C(=O)NC(Cc1ccccc1)C(=O)NC1CCCCC1)c1ccccc1 (configuration not stated)	KCNQ2 block -7.2
Cc1nc(Cl)sc1C(=O)Nc1cccc(Cl)c1C	none
C=CCn1c(=S)[nH]c2cc(-c3ccccc3)sc2c1=O	none
S=C(NCc1ccco1)N1CCN(c2ccccc2Cl)CC1	KCNQ2 block -5.8
CS(=O)(=O)c1ccccc1C(=O)N(CCc1ccccc1)Cc1ccccc1	KCNQ2 block -5.6
O=C(N/N=C/c1cccs1)c1cccc2cc[nH]c12	none
CCc1nc2ccccc2n1CCc1ccccc1	none (no result: KCNQ2 enhance)
Cc1c(Cl)cccc1NC(=O)CN1CCC(C(O)(c2ccccc2)c2ccccc2)CC1	KCNQ2 block -6.2
CCN1CCN(CCCNC(=O)c2ccc(/C=C3/Sc4ccccc4N(Cc4ccccc4F)C3=O)cc2)CC1	none (no result: KCNQ2 enhance)
Cc1c(NC(=O)c2ccccc2NS(=O)(=O)c2ccc(F)cc2)c(=O)n(-c2ccccc2)n1C	none
Cc1ccc(NC(=O)CSc2nc3ccccc3c(=O)n2CCCN2CCCCC2)cc1Cl	KCNQ2 block -7.86
O=C(Cn1ncc2c([nH]c3ccccc32)c1=O)N1CCN(c2ccc(F)cc2)CC1	none
CCOC(=O)C1CCN(C(=O)c2cccnc2Oc2ccc(Cl)cc2)CC1	none
COc1cc(C=O)ccc1OCc1ccncc1	none
Clc1ccc(-c2nnc(-c3ccccc3)c(-c3c[nH]c4ccccc34)n2)cc1	none
Cc1ccc(NC(=S)N2CCCCC2CO)cc1C (configuration not stated)	none
CC(C)NC(=O)CSc1nc2ccccc2n1CC(=O)N(C(C)C)C(C)C	none
Cc1cc2nc(CCN(C(=S)NCC3CCCO3)C3CCCC3)[nH]c2cc1C (configuration not stated)	none (no result: KCNQ2 enhance)
O=C(NC1CCCC1)c1ccc2c(c1)N(Cc1ccc(F)cc1)CCS2	KCNQ2 block -6.4
Fc1ccc(CSc2ccc3nnc(-c4ccccn4)n3n2)cc1	none
Cc1ccc(CN2CCSc3ccc(C(=O)NC4CCCC4)cc32)cc1	none (no result: KCNQ2 enhance)
CCOCCCNc1ncnc2c1[nH]c1ccccc12	none
COC(=O)c1c(NC(=O)c2c(OC)cccc2OC)sc2c1C(C(=O)OC)CC2 (configuration not stated)	none (no result: KCNQ2 enhance)
O=C(NCC(c1ccco1)N1CCc2ccccc2C1)c1ccc(F)cc1 (configuration not stated)	KCNQ2 block -5.7
CCc1cccc(CC)c1NC(=O)C1CC(=O)N(c2ccc3c(c2)OCCO3)C1 (configuration not stated)	none
Cc1nc2cc(NCc3nc4ccccc4n3Cc3ccccc3)ccc2n1C	none (no result: KCNQ2 enhance)
CC(C)(C)NC(=O)CSc1nc(Cc2ccccc2)nc2ccccc12	none (no result: KCNQ2 enhance)
